{"source": "PubChem BioAssay AID2283176", "about": "(EPA ToxCast)", "note": "Results filed as inconclusive are left out. Active and inactive are the calls of the source. How the source made its calls: active means hit-call score of the fitted dose curve at least 0.9, where 1 is the maximum; inconclusive means response in the unintended direction; inactive means score below 0.9."}
{"target": "human MAP Kinase-Activated Protein Kinase 5 (MAPKAPK5), MAPKAPK5 (gene 8550) (UniProt Q8IW41)", "sequence (Q8IW41 whole entry, looked up)": "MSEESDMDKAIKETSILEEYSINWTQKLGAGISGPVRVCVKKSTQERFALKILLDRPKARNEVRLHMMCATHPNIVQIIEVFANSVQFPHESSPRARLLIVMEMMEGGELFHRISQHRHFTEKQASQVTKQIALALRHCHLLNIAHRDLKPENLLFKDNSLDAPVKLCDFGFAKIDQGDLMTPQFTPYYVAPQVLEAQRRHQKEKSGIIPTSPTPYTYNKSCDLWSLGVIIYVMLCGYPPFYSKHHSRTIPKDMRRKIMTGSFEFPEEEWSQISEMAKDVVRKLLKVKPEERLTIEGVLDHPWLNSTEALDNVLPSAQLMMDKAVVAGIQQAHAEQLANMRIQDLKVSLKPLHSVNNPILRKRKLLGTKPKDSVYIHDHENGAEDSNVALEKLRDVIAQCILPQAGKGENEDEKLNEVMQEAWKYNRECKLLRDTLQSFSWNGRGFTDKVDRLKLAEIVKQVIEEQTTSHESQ", "assay": "NVS_ENZ_hMAPKAPK5: NovaScreen (NVS) Enzymatic Assay for human MAP Kinase-Activated Protein Kinase 5 (MAPKAPK5)", "description": "NVS_ENZ_hMAPKAPK5 is a biochemical, single-readout assay that uses extracted gene-proteins in a cell-free assay. Measurements were taken 1 hour after chemical dosing in a 384-well plate.NVS_ENZ_hMAPKAPK5 is one of one assay component(s) measured or calculated from the NVS_ENZ_hMAPKAPK5 assay. It is designed to make measurements of enzyme activity, a form of enzyme reporter, as detected with fluorescence intensity signals by Fluorescence and electrophoretic mobility shift technology.Data from the assay component NVS_ENZ_hMAPKAPK5 was analyzed into 1 assay endpoint. This assay endpoint, NVS_ENZ_hMAPKAPK5, was analyzed in the positive analysis fitting direction relative to DMSO as the negative control and baseline of activity. Using a type of enzyme reporter, loss-of-signal activity can be used to understand changes in the enzymatic activity as they relate to the gene MAPKAPK5. Furthermore, this assay endpoint can be referred to as a primary readout, because this assay […]. To generalize the intended target to other relatable targets, this assay endpoint is annotated to the kinase intended target family, where the subfamily is serine/threonine kinase.\nBinding assays used specific radioligands (tritiated, iodinated) with non-radioactive competitive displacement ligands in agonist or antagonist protocols (as indicated) and various reference compounds and inhibitors to titrate specific binding to receptors and transporters. Most enzyme assays (CYPs, kinases, phosphatases, proteases, HDACs) used recombinant protein and specific substrates (fluorescence mostly, some colorimetric and radioactive) and inhibitors, followed by a biochemical separation of substrate and product. All assays for the biochemical HTS were initially run in duplicate at a single concentration (10 uM for CYP450 assays and 25 uM for all others). Assay-chemical combinations meeting a pre-defined threshold (e.g., 30% inhibition and other criteria defined below) were then run in singleton concentration-response format with maximum concentration of 20 uM for CYPs and 50 uM for all others. Each assay was run with positive and negative controls, and concurrent controls on every plate. The follow-up (secondary) screen tested active chemical-pairs in concentration series, as well as a few additional assays not tested in the primary screen, some selected negative inactives, and several cases re-run in the concentration series for confirmatory purposes."}
{"smiles": "S=C1NCCN1", "outcome": "inactive"}
{"smiles": "O=C(O)C(F)(F)C(F)(F)C(F)(F)C(F)(F)C(F)(F)C(F)(F)C(F)(F)F", "outcome": "inactive"}
{"smiles": "CCCC(=NOCC)C1=C(O)CC(CC(C)SCC)CC1=O", "note": "(stereo not drawn)", "outcome": "inactive"}
{"smiles": "O=S(=O)(O)C(F)(F)C(F)(F)C(F)(F)C(F)(F)C(F)(F)C(F)(F)C(F)(F)C(F)(F)F", "AC50": "44.1 µM (active)"}
{"smiles": "CN(C)[C@@H]1C(=O)C(C(N)=O)=C(O)[C@@]2(O)C(=O)C3=C(O)c4c(O)cccc4[C@@](C)(O)[C@H]3[C@H](O)[C@@H]12", "AC50": "24.2 µM (active)"}
{"smiles": "C=C(C)CN(CC)c1c([N+](=O)[O-])cc(C(F)(F)F)cc1[N+](=O)[O-]", "outcome": "inactive"}
{"smiles": "N#Cc1c(Cl)c(Cl)c(Cl)c(C#N)c1Cl", "outcome": "inactive"}
{"smiles": "CNC(=S)S", "outcome": "inactive"}
